Tests used:
[1] = system: Vero E6 infected with SARS-CoV-2; experiment: morphology score (similarity to uninfected cells); higher = more like uninfected cells; settings: 24 h
[2] = system: Vero E6 infected with SARS-CoV-2; experiment: SARS-CoV-2 infection rate relative to infected DMSO; higher = more infection, active = 60 or less; settings: 24 h

Row | Compound | morphology score [1] | SARS-CoV-2 infection rate [2]
1 | CC[C@@H](C)c1ccc(NC(=O)Cn2cnc3c2c(=O)n(C)c(=O)n3C)cc1 (racemic) (10 µM) | 0.119 | 92% (inactive)
2 | Cc1ccc(-c2ccc(C)cn2)nc1 [abametapir] (10 µM) | 0.0247 | 106% (inactive)
3 | CCOCCOc1ccccc1C(N)=O [etosalamide] (10 µM) | 0.0693 | 104% (inactive)
4 | CCc1nc(N)nc(N)c1-c1ccc(Cl)cc1 [pyrimethamine] (0.833333 µM) | -0.0159 | 115% (inactive)
5 | O=C(O)c1ccccc1-c1ccc(C(F)(F)F)cc1 [xenalipin] (10 µM) | 0.0335 | 102% (inactive)
6 | Cc1ccccc1-c1cc(N2CCN(C)CC2)ncc1N(C)C(=O)C(C)(C)c1cc(C(F)(F)F)cc(C(F)(F)F)c1 [netupitant] (10 µM) | 0.112 | 94% (inactive)
7 | CCN(CC)CCOc1ccc(/C(=C(\Cl)c2ccccc2)c2ccccc2)cc1 [clomifene] (0.833333 µM) | 0.172 | 96.5% (inactive)
8 | OCc1ccccc1O[C@@H]1O[C@H](CO)[C@@H](O)[C@H](O)[C@H]1O [salicin] (10 µM) | 0.153 | 99% (inactive)
9 | COc1cc2c(cc1OC)C(=O)C(CC1CCN(Cc3ccccc3)CC1)C2 (configuration not stated) [donepezil] (10 µM) | 0.153 | 100% (inactive)
10 | Cc1cc(-c2ccccc2)nnc1NCCN1CCOCC1 [minaprine] (10 µM) | 0.145 | 103% (inactive)
11 | C=C1C(=O)O[C@@H]2[C@H]3C(C)=CC[C@@]34O[C@@]4(C)CC[C@@H]12 [arglabin] (10 µM) | 0.144 | 68% (inactive)
